# Assay results as given in the antibiotic and cytotoxicity screens of Wong et al. (2023).
# The whole screen tested about 39,000 compounds, of which about 1,500 (3.8%) were called active. The full list was thinned out, with actives kept by preference.
# System: HSkMC (human skeletal muscle cells)
# Experiment: cytotoxicity call (relative viability < 0.9)
# Conditions: 10 µM
row,Compound,cytotoxicity call
1,C[C@H]1CN([C@@H](C)CO)C(=O)Cc2cc(NS(=O)(=O)c3ccc(Cl)cc3)ccc2O[C@@H]1CN(C)Cc1ccc(-c2ccccc2)cc1,inactive
2,CNC[C@H]1OCCCC[C@H](C)Oc2ccc(NC(=O)CCCN(C)C)cc2C(=O)N([C@H](C)CO)C[C@@H]1C,inactive
3,C[C@H]1CN([C@@H](C)CO)C(=O)c2cc(NC(=O)Nc3ccc(F)cc3)ccc2O[C@@H]1CN(C)Cc1ccc(-c2ccccc2)cc1,inactive
4,Cc1cc(N)n(-c2nc(=O)c(C)c(C)[nH]2)n1,inactive
5,COc1cc2nccc(Oc3ccc(NC(=O)c4cn(C(C)C)c(=O)n(-c5ccc(F)cc5)c4=O)cc3F)c2cc1OC,active
6,CCCCCCCCCCCCCCCC[N+](C)(C)Cc1ccccc1.[Cl-],active
7,COc1ccc(CN(C)C[C@H]2OCCCC[C@H](C)Oc3ccc(NC(=O)Nc4cccc5ccccc45)cc3C(=O)N([C@@H](C)CO)C[C@H]2C)cc1,inactive
8,COC(=O)c1c2oc(c1C(=O)OC)C(=O)N(C)Cc1cn(nn1)C[C@H](Cc1ccccc1)NC(=O)N[C@H](CO)CC2,inactive
9,COc1ccc(NC(=O)Nc2ccc3c(c2)C(=O)N([C@@H](C)CO)C[C@H](C)[C@H](CN(C)Cc2ccc(C(F)(F)F)cc2)OCCCC[C@H](C)O3)cc1,inactive
10,C[C@@H]1CN([C@@H](C)CO)C(=O)c2cc(NC(=O)C3CC3)ccc2O[C@@H]1CN(C)S(=O)(=O)c1ccc(F)cc1,inactive
11,O=C1c2ccc3c4c(ccc(c24)C(=O)N1CCCCO)C(=O)N(CCCCO)C3=O,active
12,C[C@H]1CN([C@@H](C)CO)C(=O)Cc2cc(NC(=O)CCCCCC(=O)Nc3ccccc3N)ccc2O[C@@H]1CN(C)Cc1ccc(Oc2ccccc2)cc1,inactive
13,CCCc1nc2c(C)cc(-c3nc4ccccc4n3C)cc2n1Cc1ccc(-c2ccccc2C(=O)O)cc1,inactive
14,C=CCC[C@@H](Cc1ccc(F)cc1)C(=O)OC[C@H](Cc1c[nH]c2ccccc12)NC(=O)[C@@H](CC=C)CC(=O)N(CCO)Cc1ccccc1,inactive
15,CCC(=O)Nc1ccc2c(c1)OC[C@@H](C)N(C(=O)CN1CCOCC1)C[C@H](C)[C@@H](OC)CN(C)C2=O,inactive
16,C[C@H](CO)N1C[C@H](C)[C@@H](CN(C)S(=O)(=O)c2cn(C)cn2)OCCCC[C@H](C)Oc2ccc(NC(=O)Nc3ccc(C(F)(F)F)cc3)cc2C1=O,active
17,O=C(C[C@@H]1C[C@@H]2c3cc(NC(=O)NC4CCCC4)ccc3O[C@@H]2[C@@H](CO)O1)NCc1ccc(-c2ccccc2)cc1,inactive
18,C[C@@H]1CCCCO[C@@H](CN(C)Cc2ccc(C(F)(F)F)cc2)[C@H](C)CN([C@@H](C)CO)C(=O)c2cc(NC(=O)Nc3ccc(F)cc3)ccc2O1,inactive
19,CC1CCC2(OC1)OC1CC3C4CCC5CC(O)CCC5(C)C4CC(=O)C3(C)C1C2C (centres undefined),inactive
20,COc1ccc(C#Cc2ccc3c(c2)[C@]2(C(=O)N3)[C@H](C(=O)N3CCCCCCC3)[C@H]3C(=O)O[C@H](c4ccccc4)[C@H](c4ccccc4)N3[C@@H]2c2ccc(O)cc2)cc1,inactive
21,C[C@H]1CN([C@@H](C)CO)C(=O)c2cc(NC(=O)Nc3ccccc3)ccc2O[C@H]1CN(C)C(=O)Nc1cccc2ccccc12,inactive
22,COc1ccc(CN(C)C[C@@H]2OCCCC[C@H](C)Oc3ccc(NC(=O)c4ccccc4)cc3C(=O)N([C@H](C)CO)C[C@H]2C)cc1,inactive

row,Compound,cytotoxicity call
1,CN(C)C(=O)C[C@H]1CC[C@@H](NC(=O)C2CCOCC2)[C@H](CO)O1,inactive
2,O=C([O-])c1ccccc1-c1c2cc(I)c(=O)c(I)c-2oc2c(I)c([O-])c(I)cc12.[Na+].[Na+],inactive
3,C[C@H](CO)N1C[C@H](C)[C@@H](CN(C)S(=O)(=O)c2ccc(Cl)cc2)Oc2ccc(N(C)C)cc2C1=O,inactive
4,Cc1[nH]c(/C=C2\C(=O)Nc3ccc(S(=O)(=O)Cc4c(Cl)cccc4Cl)cc32)c(C)c1C(=O)N1CCC[C@@H]1CN1CCCC1,active
5,C[C@@H]1CCCCO[C@H](CN(C)Cc2ccncc2)[C@H](C)CN([C@@H](C)CO)C(=O)c2cc(NC(=O)c3ccccc3)ccc2O1,active
6,C[C@@H]1CN([C@@H](C)CO)C(=O)Cc2cc(NC(=O)Nc3ccc(C(F)(F)F)cc3)ccc2O[C@H]1CN(C)C(=O)NC1CCCCC1,inactive
7,C[C@H](CO)N1C[C@H](C)[C@H](CN(C)C(=O)Nc2ccnc(N3CCOCC3)c2)OCc2cn(nn2)CCCC1=O,inactive
8,C[C@H](CO)N1C[C@H](C)[C@H](CN(C)C(=O)Nc2ccc(F)cc2)Oc2ccc(NC(=O)Nc3cccc4ccccc34)cc2C1=O,inactive
9,C[C@@H]1CN([C@@H](C)CO)S(=O)(=O)c2ccc(-c3cncnc3)cc2O[C@H]1CN(C)C(=O)Cc1ccncc1,inactive
10,O=C(OC[C@H]1O[C@@H](OC(=O)c2cc(O)c(O)c(O)c2)[C@H](O)[C@@H](O)[C@@H]1O)c1cc(O)c(O)c(O)c1,inactive
11,C[C@H](CO)N1C[C@H](C)[C@@H](CN(C)Cc2ccc(Cl)c(Cl)c2)Oc2ccc(NS(=O)(=O)c3ccccc3)cc2CC1=O,inactive
12,CC(C)NC(=O)N(C)C[C@H]1Oc2ccc(NC(=O)Cn3cnnn3)cc2CC(=O)N([C@H](C)CO)C[C@@H]1C,inactive
13,CC(C)NC(=O)N(C)C[C@@H]1OCCCC[C@@H](C)Oc2ccc(NS(=O)(=O)c3cn(C)cn3)cc2C(=O)N([C@@H](C)CO)C[C@H]1C,inactive
14,O=C(Nc1ncc(SCCN2CCCC2)s1)[C@]1(c2ccc(S(=O)(=O)C3CC3)cc2)C[C@H]1C1CCCCC1,active
15,C[C@H](CO)N1C[C@H](C)[C@@H](CN(C)C(=O)Nc2cccc3ccccc23)OCCCC[C@H](C)Oc2ccc(NC(=O)C3CCCCC3)cc2C1=O,inactive
16,Cc1ccc(OC(=O)N(C)C[C@@H]2OCc3ccccc3-c3ccccc3C(=O)N([C@@H](C)CO)C[C@@H]2C)cc1,inactive
17,Cc1ccc(NC(=O)c2ccc(CN3CCN(C)CC3)cc2)cc1Nc1nccc(-c2cccnc2)n1,inactive
18,COc1ccc(NC(=O)Nc2ccc3c(c2)C(=O)N([C@@H](C)CO)C[C@@H](C)[C@@H](CN(C)C(=O)NC2CCCCC2)OCCCC[C@H](C)O3)cc1,inactive
19,C[C@H]1CN([C@@H](C)CO)C(=O)c2c(c3ccccc3n2C)-c2ccccc2CO[C@H]1CN(C)C(=O)Nc1cccc(Cl)c1Cl,inactive
20,C=CCC[C@@H](Cc1ccc(F)cc1)C(=O)OC[C@@H](NC(=O)[C@H](CC=C)CC(=O)N(CCO)Cc1ccccc1)c1ccccc1,inactive
21,C[C@@H]1CN([C@H](C)CO)C(=O)Cc2cc(NC(=O)CCCCCC(=O)Nc3ccccc3N)ccc2O[C@H]1CN(C)Cc1ccc(C(F)(F)F)cc1,inactive
22,COc1ccc(NC(=O)Nc2cccc3c2O[C@H](CN(C)C(=O)Nc2cccc4ccccc24)[C@H](C)CN([C@H](C)CO)C3=O)cc1,inactive

row,Compound,cytotoxicity call
1,C[C@]1(C(=O)NCC(F)(F)F)c2ccccc2C(=O)N(Cc2cc(C(F)(F)F)cc(C(F)(F)F)c2)[C@H]1c1ccc(CO)cc1,inactive
2,O=[N+]([O-])c1ccc(/C=C/CN(C/C=C/c2ccc([N+](=O)[O-])cc2)CCCNS(=O)(=O)c2cccc3cnccc23)cc1,inactive
3,C[C@@H]1CN([C@H](C)CO)C(=O)Cc2cc(NC(=O)C3CCCCC3)ccc2O[C@@H]1CN(C)Cc1ccc(-c2ccccc2)cc1,active
4,COc1cc(C(=O)NC2CCN(C)CC2)ccc1Nc1ncc2c(n1)N(C1CCC(O)CC1)CCC(=O)N2C (centres undefined),inactive
5,O=C(C[C@H]1CC[C@H]2[C@@H](COC[C@@H](O)CN2S(=O)(=O)c2ccc(Cl)cc2)O1)NCC1CCCCC1,inactive
6,CC1CC=CC=CC=CC=CC(OC2OC(C)C(O)C(N)C2O)CC2OC(O)(CC(O)CC3OC3C=CC(=O)O1)CC(O)C2C(=O)O (centres undefined),inactive
7,CC(C)(C)S(=O)N1Cc2cc(C(=O)NCc3ccc4c(c3)OCO4)nc(-c3cccc(C#CCC4CCCC4)c3)c2[C@@H]1CCO (some centres undefined),inactive
8,C[C@@H]1CN([C@@H](C)CO)C(=O)c2cccc(NC(=O)c3ccc(-c4nccs4)cc3)c2O[C@@H]1CN(C)C(=O)Nc1ccc(C(F)(F)F)cc1,inactive
9,C[C@H]1CN([C@@H](C)CO)C(=O)Cc2cc(NC(=O)Nc3cccc4ccccc34)ccc2O[C@H]1CN(C)C(=O)Nc1ccccc1,inactive
10,COc1ccc(NC(=O)N(C)C[C@@H]2Oc3c(NC(=O)Nc4cccc5ccccc45)cccc3C(=O)N([C@@H](C)CO)C[C@@H]2C)cc1,inactive
11,COc1cc2c(Oc3ccc(NC(=O)C4(C(=O)Nc5ccc(F)cc5)CC4)cc3F)ccnc2cc1OCCCN1CCOCC1,active
12,C[C@@H]1CN([C@@H](C)CO)C(=O)Cc2cc(NC(=O)Cn3cnnn3)ccc2O[C@H]1CN(C)S(=O)(=O)c1cn(C)cn1,inactive
13,C[C@@H]1CN([C@H](C)CO)C(=O)c2cc(NC(=O)Nc3ccccc3)ccc2O[C@@H](C)CCCCO[C@@H]1CN(C)Cc1ccc(Cl)c(Cl)c1,inactive
14,COc1ccc(NC(=O)Nc2ccc3c(c2)C(=O)N([C@@H](C)CO)C[C@@H](C)[C@H](CN(C)Cc2ccc(Cl)c(Cl)c2)OCCCC[C@@H](C)O3)cc1,inactive
15,CN1CCN(C(=O)C[C@@H]2CC[C@H](NC(=O)Cc3ccccn3)[C@@H](CO)O2)CC1,inactive
16,N#C[C@@H]1N[C@H](CO)[C@H]1c1ccccc1,inactive
17,C[C@H](CO)N1C[C@H](C)[C@H](CN(C)Cc2ccc3c(c2)OCO3)OCCCC[C@H](C)Oc2ccc(NC(=O)Nc3ccc(C(F)(F)F)cc3)cc2C1=O,active
18,C[C@@H]1CCCCO[C@H](CN(C)S(=O)(=O)c2ccc(Cl)cc2)[C@@H](C)CN([C@H](C)CO)C(=O)c2cc(NC(=O)Nc3ccc(C(F)(F)F)cc3)ccc2O1,active
19,C[C@@H]1CCCCO[C@@H](CN(C)Cc2ccc(Cl)c(Cl)c2)[C@H](C)CN([C@@H](C)CO)C(=O)c2cc(NS(=O)(=O)c3ccc(Cl)cc3)ccc2O1,active
20,CN(C)C(=O)C[C@H]1CC[C@@H]2[C@@H](COc3ccc(NS(=O)(=O)c4cccc(F)c4)cc3C(=O)N2C)O1,inactive
